{"source": "PubChem BioAssay (NCI)", "note": "The panel holds about 83,000 compounds, 20% with a hit somewhere; the sample as a whole holds those more often.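 How to read the values: 0–100, growth inhibition (40 = 60% inhibited); 0, no net growth; -100 to 0, cell death (-40 = 40% of starting cells died; -100 = all dead).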 Activity calls are given as the source filed them. Rule for the calls: active = growth percent below 10; inactive = the rest."}
{"test_system": "HL-60(TB) leukemia", "assay": "NCI-60 one-dose screen, 48 h (100 = growth as untreated, 0 = no growth, -100 = all killed)", "settings": "10 µM unless noted"}
{"smiles": "Nc1nc2c(c3cnccc13)C(c1ccc(Cl)c(Cl)c1)Cc1cnccc1-2", "note": "(stereo not given)", "growth": "-16.5% (active)"}
{"smiles": "C/C=C/C1=CN2C(=O)c3cc(OC4OC(C)C(NC)C(C)(O)C4O)c(C)cc3N=C[C@@H]2C1", "note": "(stereo not given in full)", "growth": "-4.41% (active)"}
{"smiles": "Cc1cc([C@@H](C)Nc2ccccc2C(=O)O)c2nc(N3CCOCC3)cc(=O)n2c1", "growth": "26.7% (inactive)"}
{"smiles": "CC(C)NS(=O)(=O)c1cccc(-c2ccc3c(=O)n(CCCN)c4c(c3c2)C(=O)c2ccccc2-4)c1", "growth": "125% (inactive)"}
{"smiles": "CC(=O)c1c(C)[nH]c(-c2nc3ccc(N4CCN(C)CC4)cc3[nH]2)c1-c1ccc(N(C)C)cc1", "growth": "-17.3% (active)"}
{"smiles": "O=C(N/N=C/c1coc2ccccc2c1=O)c1cc2oc(-c3ccccc3)cc2[nH]1", "growth": "99% (inactive)"}
{"smiles": "Nc1nc(Nc2cccnc2)sc1C(=O)c1ccccc1F", "growth": "-35.6% (active)"}
{"smiles": "Cc1ccc(-c2cc(-c3ccc(C)cc3)nc(N3CCN(CCNc4ccnc5cc(Cl)ccc45)CC3)n2)cc1", "growth": "0.0538% (active)"}
{"smiles": "O=C(Nc1ccc(Cl)cc1)Nc1ccc(Oc2nncc3ccccc23)cc1", "growth": "3.65% (active)"}
{"smiles": "CCOC(=O)C1=C(C(=O)c2ccc(Br)cc2)C(c2ccc(Br)cc2)NC(=S)N1", "note": "(stereo not given)", "growth": "117% (inactive)"}
{"smiles": "COc1ccc(-c2csc(NC(=O)CN3CCN(CCO)CC3)n2)cc1NS(=O)(=O)c1cccc2c(N(C)C)cccc12", "growth": "93.8% (inactive)"}
{"smiles": "Cc1ccc(C)c(-c2csc(Nc3ccc(C)c(C)c3)n2)c1", "growth": "34.4% (inactive)"}
{"smiles": "COc1ccc(-c2nc(N/N=C/c3cccc(O)c3)nc(N3CCOCC3)c2C#N)cc1", "growth": "49.2% (inactive)"}
{"smiles": "Cc1ccc(-c2nc(N3CCN(CC(=O)Nc4ccc(Cl)cc4)CC3)c3ccccc3n2)cc1", "growth": "99.8% (inactive)"}
{"smiles": "O=[N+]([O-])c1ccc(-c2cc3c(Nc4ccc(OCc5cccc(Cl)c5)c(Cl)c4)ncnc3s2)cc1", "growth": "44.2% (inactive)"}
{"smiles": "CCN(CC)CCOc1ccc2c(-c3ccccc3)c(-c3ccc(OC)cc3)c(=O)oc2c1", "growth": "48.8% (inactive)"}
{"smiles": "Cc1ccc2[nH]c3nc4cccnc4c(C)c3c2c1", "growth": "83.5% (inactive)"}
{"smiles": "C#CCOc1ccc(C2=NN(CCCC)C3N=C(Cl)c4ncn(CCCC)c4N23)cc1OCC#C", "note": "(stereo not given)", "growth": "99.4% (inactive)"}
{"smiles": "CC(C)c1[nH]nc2c(NCc3ccc(-c4ccccn4)cc3)nc(SCCN)nc12", "growth": "-24.4% (active)"}
{"smiles": "Nc1ccc(N(O)/C=C2\\C=CC=CC2=O)cc1N", "growth": "73.2% (inactive)"}
{"smiles": "O=C1Nc2ccccc2/C1=N/N1C(=O)CN(CCCl)C1=O", "growth": "96.3% (inactive)"}
{"smiles": "Cc1cc(=O)n2n1-c1ccc(Cl)cc1NC(=O)C2", "growth": "101% (inactive)"}
{"smiles": "COc1ccc(-c2nc(-c3ccccc3)c(-c3ccccc3)n2C2CC2)cc1OC1CCCCC1", "growth": "30% (inactive)"}
{"smiles": "O=c1c2cc(F)ccc2sc2c(NCCN3CCCC3)nc3ccccc3c12", "growth": "91.9% (inactive)"}
{"smiles": "CCCn1cnc2c(c1=N)C(c1ccc(Cl)cc1)c1sc3c(F)cccc3c1O2", "note": "(stereo not given)", "growth": "62.5% (inactive)"}
{"smiles": "Cc1c2cnccc2c(C)c2c1oc1ccccc12", "growth": "61.8% (inactive)"}
{"smiles": "N#Cc1ccc(O)c(C2=NCC(c3cccc(Oc4ccccc4)c3)O2)c1", "note": "(stereo not given)", "growth": "-8.73% (active)"}
{"smiles": "COc1ccc(/C=C/C(=O)c2ccc(NC(=O)CSc3nnc(-c4cc(-c5ccccc5)nc5ccccc45)n3-c3ccccc3)cc2)cc1", "growth": "95.9% (inactive)"}
{"smiles": "COc1ccc(-c2cc(-c3cc(OC)c(OC)c(OC)c3)c(C#N)c(=O)n2CCCCCC(=O)NO)cc1", "growth": "103% (inactive)"}
{"smiles": "CC1=C(C(=O)Nc2ccc(F)cc2)C(c2ccc(C)cc2)C2=C(CC(C)(C)CC2=O)N1", "note": "(stereo not given)", "growth": "114% (inactive)"}
{"smiles": "O=c1ccc2nc(-c3ccccc3)nn(-c3ccccc3)c-2c1", "growth": "-45.5% (active)"}
{"smiles": "O=c1oc2c(cc1-c1ccccc1)c(=O)[nH]c1ccccc12", "growth": "98.1% (inactive)"}
{"smiles": "C=CC(COC(c1ccccc1)(c1ccccc1)c1ccccc1)N(CC)CC", "note": "(stereo not given)", "growth": "48.1% (inactive)"}
{"smiles": "COc1ccc(-c2nn(-c3cccc(Cl)c3)cc2-c2cc(-c3ccc(Br)cc3)[nH]c(=O)c2C#N)cc1", "growth": "101% (inactive)"}
{"smiles": "c1ccc(C2CC(c3cccc(Nc4ccncc4)c3)=NN2c2ccccc2)cc1", "note": "(stereo not given)", "growth": "-8.94% (active)"}
{"smiles": "COc1ccc(/C=C2\\CCC/C(=C\\c3ccc(OC)c(OC)c3)C2=O)cc1OC", "growth": "3.46% (active)"}
{"smiles": "C#Cc1ccc(-n2c(/C=C/c3ccc4ccccc4n3)nc3ncccc3c2=O)cc1", "growth": "-34.6% (active)"}
{"smiles": "CC(=O)N1N=C(c2ccc(Nc3nc(Nc4ccc(F)cc4)nc(Nc4ccc(Cl)cc4)n3)cc2)CC1c1ccc(N(C)C)cc1", "note": "(stereo not given)", "growth": "19% (inactive)"}
{"smiles": "c1ccc(-c2n(Cc3ccc4ccccc4c3)cc[n+]2Cc2ccc3ccccc3c2)cc1", "growth": "-47.6% (active)"}
{"smiles": "CC1=NC2=Nn3c(c4cnn(-c5ccccc5)c4n/c3=N\\N)NN2C(c2ccccc2)=C1", "growth": "106% (inactive)"}
